The target of assay [1] is POU1 (OCT1 POU domain) (human, UniProt P14859 260-458). The assay can be described thus: EMSA-SELEX-seq; no BOB1; 20 mM Tris-HCl pH 7.6, 140 mM NaCl, 10% glycerol, 0.5 mM EDTA, 0.05% Triton X-100, 0.1 mg/mL BSA, 0.1 mg/mL poly(dI-dC), 5 mM DTT, room temperature, 20 min; high values mean tight binding. The settings on record: protein: recombinant; dsDNA, one strand shown. In short, it runs like this: (§1)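 A double-stranded random 35-nt library (300 ng, PCR-amplified) was incubated with 30 ng tagged POU-domain protein, with or without 28 ng coactivator protein, in 20 μL Tris–HCl pH 7.6 binding buffer for 20 min at RT. The proteins had been expressed in E. coli BL21, purified under denaturing conditions and renatured. Complex bands from native 6% PAGE were eluted and PCR-amplified over four rounds, then sequenced on Illumina. For binding preference, the percentage of sequenced 8-mers matching a motif pattern was calculated.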
Chain of POU1 (OCT1 POU domain) (P14859 260-458): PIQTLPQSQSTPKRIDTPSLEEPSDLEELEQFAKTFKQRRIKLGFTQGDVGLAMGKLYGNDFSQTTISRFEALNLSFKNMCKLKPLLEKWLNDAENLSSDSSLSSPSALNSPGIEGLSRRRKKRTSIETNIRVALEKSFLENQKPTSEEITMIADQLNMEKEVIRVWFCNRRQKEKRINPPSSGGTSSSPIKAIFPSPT
(In EMSA bound probe runs differently from free probe, usually more slowly.)

Assay [2] has as its target T1, POU2 (OCT2 POU domain) (human, UniProt P09086 175-386).
T1 sequence: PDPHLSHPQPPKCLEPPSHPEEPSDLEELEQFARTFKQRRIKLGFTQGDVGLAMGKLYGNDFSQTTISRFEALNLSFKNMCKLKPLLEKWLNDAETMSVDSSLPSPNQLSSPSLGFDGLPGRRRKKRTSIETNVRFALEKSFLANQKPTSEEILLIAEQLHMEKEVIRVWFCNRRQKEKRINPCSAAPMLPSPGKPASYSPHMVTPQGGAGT
The description is as above. The conditions noted are these: protein: recombinant; dsDNA, one strand shown. In short, it runs like this:
as §1

For assay [3], the target named is POU1 (OCT1 POU domain);BOB1 (OBF1, OCA-B) (human;human, UniProt P14859;Q16633 260-458;1-256, |). The assay can be described thus: EMSA-SELEX-seq; with BOB1 (ternary complex band); 20 mM Tris-HCl pH 7.6, 140 mM NaCl, 10% glycerol, 0.5 mM EDTA, 0.05% Triton X-100, 0.1 mg/mL BSA, 0.1 mg/mL poly(dI-dC), 5 mM DTT, room temperature, 20 min; high values mean tight binding. The conditions noted are these: protein: recombinant;recombinant; copies: 1;1; dsDNA, one strand shown. In short, it runs like this: as §1

For assay [4], the target named is T2, POU2 (OCT2 POU domain);BOB1 (OBF1, OCA-B) (human;human, UniProt P09086;Q16633 175-386;1-256, |).
T2 sequence 1: T1 sequence
T2 sequence 2: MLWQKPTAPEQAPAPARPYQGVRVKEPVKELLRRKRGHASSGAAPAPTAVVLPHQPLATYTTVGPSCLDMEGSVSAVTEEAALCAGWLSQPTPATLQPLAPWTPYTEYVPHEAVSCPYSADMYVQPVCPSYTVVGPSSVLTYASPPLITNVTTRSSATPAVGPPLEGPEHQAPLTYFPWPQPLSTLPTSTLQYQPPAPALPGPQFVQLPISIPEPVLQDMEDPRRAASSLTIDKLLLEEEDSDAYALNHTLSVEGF
The assay is described as above. The settings on record: protein: recombinant;recombinant; copies: 1;1; dsDNA, one strand shown. In short, it runs like this:
as §1

The values that follow come from paper PMC10812921, “Transcriptional Coactivator BOB1 (OBF1, OCA-B) Modulates the Specificity of DNA Recognition by the POU-Domain Factors OCT1 and OCT2 in a Monomeric Configuration”.

With AGCCAAAA, the binding signal in assay [1] was 0.0355 % of ANNNNAAN 8-mers; in assay [2] it was 0.038 % of ANNNNAAN 8-mers; in assay [3], 0.0499 % of ANNNNAAN 8-mers; in assay [4], 0.0305 % of ANNNNAAN 8-mers.

AGGTTAAG: the binding signal in assay [1] is 0.0522 % of ANNNNAAN 8-mers; in assay [2], 0.0639 % of ANNNNAAN 8-mers; in assay [3], 0.0542 % of ANNNNAAN 8-mers; in assay [4], 0.052 % of ANNNNAAN 8-mers.

For the sequence AGCATAAC, the binding signal in assay [1] was 0.082 % of ANNNNAAN 8-mers; in assay [2], 0.099 % of ANNNNAAN 8-mers; in assay [3], 0.0207 % of ANNNNAAN 8-mers; in assay [4] it was 0.038 % of ANNNNAAN 8-mers.

For AACCGAAG, the binding signal was 0.0172 % of ANNNNAAN 8-mers in assay [1], 0.0201 % of ANNNNAAN 8-mers in assay [2], 0.0168 % of ANNNNAAN 8-mers in assay [3] and 0.014 % of ANNNNAAN 8-mers in assay [4].

Consider ATCCAAAG, for which the binding signal was 0.0427 % of ANNNNAAN 8-mers in assay [1], 0.0397 % of ANNNNAAN 8-mers in assay [2], 0.0566 % of ANNNNAAN 8-mers in assay [3] and 0.0446 % of ANNNNAAN 8-mers in assay [4].

In the case of AGAGGAAA, the binding signal was 0.069 % of ANNNNAAN 8-mers in assay [1], 0.0667 % of ANNNNAAN 8-mers in assay [2], 0.0687 % of ANNNNAAN 8-mers in assay [3] and 0.0619 % of ANNNNAAN 8-mers in assay [4].

On to ATGAAAAC, for which the binding signal is 0.0717 % of ANNNNAAN 8-mers in assay [1], 0.0604 % of ANNNNAAN 8-mers in assay [2], 0.0956 % of ANNNNAAN 8-mers in assay [3] and 0.0586 % of ANNNNAAN 8-mers in assay [4].

As to AGACCAAA, the binding signal is 0.0179 % of ANNNNAAN 8-mers in assay [1], 0.0213 % of ANNNNAAN 8-mers in assay [2], 0.0246 % of ANNNNAAN 8-mers in assay [3] and 0.0239 % of ANNNNAAN 8-mers in assay [4].

As for AGATGAAC, the binding signal in assay [1] was 0.0286 % of ANNNNAAN 8-mers; in assay [2], 0.0363 % of ANNNNAAN 8-mers; in assay [3], 0.0207 % of ANNNNAAN 8-mers; in assay [4], 0.0256 % of ANNNNAAN 8-mers.

Turning to AAATGAAG, the binding signal was 0.17 % of ANNNNAAN 8-mers in assay [1], 0.188 % of ANNNNAAN 8-mers in assay [2], 0.186 % of ANNNNAAN 8-mers in assay [3] and 0.2 % of ANNNNAAN 8-mers in assay [4].

For ACAGCAAA, the binding signal was 0.0248 % of ANNNNAAN 8-mers in assay [1], 0.0213 % of ANNNNAAN 8-mers in assay [2], 0.0359 % of ANNNNAAN 8-mers in assay [3] and 0.0347 % of ANNNNAAN 8-mers in assay [4].

With AAGCTAAT, the binding signal was 0.0969 % of ANNNNAAN 8-mers in assay [1], 0.136 % of ANNNNAAN 8-mers in assay [2], 0.0527 % of ANNNNAAN 8-mers in assay [3] and 0.0644 % of ANNNNAAN 8-mers in assay [4].

AGGGCAAG: the binding signal in assay [1] is 0.0294 % of ANNNNAAN 8-mers; in assay [2], 0.0322 % of ANNNNAAN 8-mers; in assay [3] it was 0.0332 % of ANNNNAAN 8-mers; in assay [4] it was 0.0363 % of ANNNNAAN 8-mers.

On to AGCCTAAG, for which the binding signal in assay [1] was 0.0183 % of ANNNNAAN 8-mers; in assay [2], 0.0207 % of ANNNNAAN 8-mers; in assay [3], 0.0219 % of ANNNNAAN 8-mers; in assay [4] it was 0.0149 % of ANNNNAAN 8-mers.

With ATAGCAAG, the binding signal in assay [1] is 0.032 % of ANNNNAAN 8-mers; in assay [2], 0.0363 % of ANNNNAAN 8-mers; in assay [3], 0.0394 % of ANNNNAAN 8-mers; in assay [4], 0.0454 % of ANNNNAAN 8-mers.

With ATCACAAA, the binding signal in assay [1] is 0.0332 % of ANNNNAAN 8-mers; in assay [2], 0.0374 % of ANNNNAAN 8-mers; in assay [3] it was 0.0539 % of ANNNNAAN 8-mers; in assay [4] it was 0.0438 % of ANNNNAAN 8-mers.

Turning to AGTCGAAG, the binding signal in assay [1] was 0.0305 % of ANNNNAAN 8-mers; in assay [2] it was 0.0357 % of ANNNNAAN 8-mers; in assay [3] it was 0.023 % of ANNNNAAN 8-mers; in assay [4], 0.0347 % of ANNNNAAN 8-mers.

Take AACGCAAG: the binding signal in assay [1] is 0.016 % of ANNNNAAN 8-mers; in assay [2], 0.0219 % of ANNNNAAN 8-mers; in assay [3], 0.0222 % of ANNNNAAN 8-mers; in assay [4] it was 0.0281 % of ANNNNAAN 8-mers.

As for ACTGTAAG, the binding signal in assay [1] was 0.0225 % of ANNNNAAN 8-mers; in assay [2] it was 0.027 % of ANNNNAAN 8-mers; in assay [3], 0.0265 % of ANNNNAAN 8-mers; in assay [4], 0.0264 % of ANNNNAAN 8-mers.

As for ACTACAAA, the binding signal is 0.0214 % of ANNNNAAN 8-mers in assay [1], 0.0391 % of ANNNNAAN 8-mers in assay [2], 0.0285 % of ANNNNAAN 8-mers in assay [3] and 0.0256 % of ANNNNAAN 8-mers in assay [4].

Take AATTTAAT: the binding signal was 0.306 % of ANNNNAAN 8-mers in assay [1], 0.333 % of ANNNNAAN 8-mers in assay [2], 0.182 % of ANNNNAAN 8-mers in assay [3] and 0.162 % of ANNNNAAN 8-mers in assay [4].

On to AAGGCAAG, for which the binding signal in assay [1] is 0.0328 % of ANNNNAAN 8-mers; in assay [2], 0.038 % of ANNNNAAN 8-mers; in assay [3], 0.0328 % of ANNNNAAN 8-mers; in assay [4], 0.0256 % of ANNNNAAN 8-mers.

For the sequence AGTTCAAC, the binding signal is 0.0229 % of ANNNNAAN 8-mers in assay [1], 0.0173 % of ANNNNAAN 8-mers in assay [2], 0.0246 % of ANNNNAAN 8-mers in assay [3] and 0.0173 % of ANNNNAAN 8-mers in assay [4].

On to AACACAAT, for which the binding signal in assay [1] was 0.0351 % of ANNNNAAN 8-mers; in assay [2], 0.0351 % of ANNNNAAN 8-mers; in assay [3], 0.0293 % of ANNNNAAN 8-mers; in assay [4], 0.0421 % of ANNNNAAN 8-mers.

ATGCTAAT: the binding signal is 1.85 % of ANNNNAAN 8-mers in assay [1], 1.82 % of ANNNNAAN 8-mers in assay [2], 0.249 % of ANNNNAAN 8-mers in assay [3] and 0.283 % of ANNNNAAN 8-mers in assay [4].

In the case of ATGCGAAA, the binding signal in assay [1] is 0.0835 % of ANNNNAAN 8-mers; in assay [2] it was 0.0926 % of ANNNNAAN 8-mers; in assay [3], 0.0648 % of ANNNNAAN 8-mers; in assay [4], 0.0743 % of ANNNNAAN 8-mers.

As for AGGAGAAG, the binding signal in assay [1] is 0.045 % of ANNNNAAN 8-mers; in assay [2] it was 0.0472 % of ANNNNAAN 8-mers; in assay [3] it was 0.0507 % of ANNNNAAN 8-mers; in assay [4] it was 0.0438 % of ANNNNAAN 8-mers.

On to ATGTCAAG, for which the binding signal in assay [1] is 0.0378 % of ANNNNAAN 8-mers; in assay [2], 0.0535 % of ANNNNAAN 8-mers; in assay [3], 0.0406 % of ANNNNAAN 8-mers; in assay [4], 0.052 % of ANNNNAAN 8-mers.
